The compounds below were run against T1, Mitogen-activated protein kinase 12 (Homo sapiens) (UniProt P53778). Conditions: at 0.1 µM.
T1 sequence (whole entry): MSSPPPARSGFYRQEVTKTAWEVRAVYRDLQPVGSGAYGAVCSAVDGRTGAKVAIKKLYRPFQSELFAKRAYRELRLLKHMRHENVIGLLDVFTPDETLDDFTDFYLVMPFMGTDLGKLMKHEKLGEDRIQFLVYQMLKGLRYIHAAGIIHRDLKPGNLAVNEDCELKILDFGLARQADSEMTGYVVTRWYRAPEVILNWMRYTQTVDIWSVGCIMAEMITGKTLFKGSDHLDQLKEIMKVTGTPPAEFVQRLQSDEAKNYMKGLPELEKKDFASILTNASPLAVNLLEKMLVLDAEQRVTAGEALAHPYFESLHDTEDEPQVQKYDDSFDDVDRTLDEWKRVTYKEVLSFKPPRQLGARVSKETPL
With `ON=C1CCc2cc(-c3nc(C4CCNCC4)[nH]c3-c3ccncc3)ccc21` the inhibition was 1.31%.
With `O=C1Nc2ccc(-c3cccnc3)cc2C1=Cc1cc(Br)c(O)c(Br)c1` the inhibition was 2.25%.
Work on `CCOc1nccc2c1nc(-c1nonc1N)n2CC` yielded an inhibition of 0.94%.
`c1ccc(Cc2nc3ccc(Nc4ncnc5ccccc45)cc3[nH]2)cc1` was tested, and the inhibition was 1.83%.
`O=C(Nc1ccc(Oc2ccc3[nH]c(NC(=O)c4ccco4)nc3c2)cc1)Nc1cc(C(F)(F)F)ccc1F` gave an inhibition of -4.43%.
`FC(F)(F)c1ccc(-c2nn3ncccc3c2-c2ccnc(Nc3ccc4c(c3)OCCO4)n2)cc1` gave an inhibition of 4.31%.
`COc1cc2ncnc(Nc3ccc(C)c(O)c3)c2cc1OC` gave an inhibition of 2.43%.
For `c1ccc(Nc2ncc(-c3ccccc3)o2)cc1`, the inhibition was 2.89%.
In the case of `Cc1ccc(NC(=O)CC2CC2)cc1-c1ccc(C(=O)NCC2CC2)cc1`, the inhibition is reported as 0.38%.
Work on `OCc1ccc(-c2nc(-c3ccccn3)c(-c3ccc4c(c3)OCO4)[nH]2)cc1` yielded an inhibition of 0.63%.
`Cc1ccc(Nc2ccnc(Nc3cccc(C(N)=O)c3)n2)cc1O` showed an inhibition of -1.03%.
`CN(c1ccc(NC(=O)Nc2ccc(OC(F)(F)F)cc2)cc1)c1ccnc(Nc2cccc(S(N)(=O)=O)c2)n1` showed an inhibition of 2.28%.
Compound `CN(C)C(=O)O[C@@H]1CN[C@@H](C#Cc2cc3ncnc(Nc4ccc(OCc5cccc(F)c5)c(Cl)c4)c3s2)C1` has an inhibition of 0.57%.
In the case of `NS(=O)(=O)c1ccc(Nc2cc(-c3cccc(O)c3)n[nH]2)cc1`, the inhibition is reported as 3.84%.
Compound `Cc1ccc2c(-c3ccnc(Nc4cccc(C(F)(F)F)c4)n3)c(-c3ccccc3)nn2n1` has an inhibition of 3.8%.
Compound `COC(=O)Nc1nc2cc(Oc3ccc(NC(=O)Nc4cccc(Br)c4)cc3)ccc2[nH]1` has an inhibition of 2.07%.
`N#Cc1c(NC(=O)c2ccccc2F)sc2c1CCCC2` gave an inhibition of -1.2%.
`CN(C)CCCn1c(-c2nonc2N)nc2cnccc21` showed an inhibition of 3.33%.
With `NS(=O)(=O)c1ccc(-c2cc3ccncc3cc2OCc2ccccc2)cc1` the inhibition was -0.17%.
Compound `NS(=O)(=O)c1cccc(-c2cc3ccncc3cc2OCc2ccccc2)c1` has an inhibition of 0.96%.
`N#Cc1cccc(Nc2nccc(-c3cnn4ncccc34)n2)c1` was tested, and the inhibition was 4.57%.
`COc1cccc(-n2nc(C)c3c(N/N=C(\C)c4ccncc4)ncnc32)c1` gave an inhibition of -0.13%.
`Oc1cccc(-c2nc(-c3ccccc3)[nH]c2-c2ccncc2)c1` was tested, and the inhibition was -0.21%.
`COc1cccc(-n2ncc3c(N/N=C/c4ccc(C)cc4)ncnc32)c1` showed an inhibition of 3.81%.
With `COc1cccc(-n2ncc3c(N/N=C/c4ccc(S(C)(=O)=O)cc4)ncnc32)c1` the inhibition was 2.12%.
In the case of `NC(=O)c1sc(-n2cnc3ccccc32)cc1OCc1ccccc1Br`, the inhibition is reported as 3.45%.
Compound `Cc1cc(O)cc(C)c1/C=C/c1cncc(C(=O)N(C)C)c1` has an inhibition of 4.71%.
For `COc1cc(/C=N/Nc2ncnc3c2cnn3C(C)C)ccc1O`, the inhibition was 1.85%.
In the case of `NS(=O)(=O)c1ccc(N/N=C2\C(=O)Nc3ccc(Cl)cc32)cc1`, the inhibition is reported as 0.26%.
`Cc1cc(Cl)cc2c1NC(=O)C2=NNc1ccc(S(N)(=O)=O)cc1` gave an inhibition of 0.32%.
Work on `NC(=O)c1cccc(Nc2nccc(Nc3cccc(F)c3)n2)c1` yielded an inhibition of 1.16%.
With `COc1cc2ncn(-c3cc(OCc4ccccc4S(C)(=O)=O)c(C#N)s3)c2cc1OC` the inhibition was 0.36%.
`CCS(=O)(=O)c1ccc(OC)c(Nc2ncc(-c3cccc(OC)c3)o2)c1` was tested, and the inhibition was -4.79%.
With `CS(=O)(=O)Nc1cccc(-c2ccc3c(NC(=O)C4CC4)n[nH]c3c2)c1` the inhibition was 1.49%.

Each compound was assayed against T1, Mitogen-activated protein kinase 12 (Homo sapiens). Conditions: at 1 µM.
`ON=C1CCc2cc(-c3nc(C4CCNCC4)[nH]c3-c3ccncc3)ccc21` showed an inhibition of 1%.
Work on `O=C1Nc2ccc(-c3cccnc3)cc2C1=Cc1cc(Br)c(O)c(Br)c1` yielded an inhibition of 2.31%.
`CCOc1nccc2c1nc(-c1nonc1N)n2CC` showed an inhibition of 3.14%.
`c1ccc(Cc2nc3ccc(Nc4ncnc5ccccc45)cc3[nH]2)cc1` showed an inhibition of 0.6%.
In the case of `O=C(Nc1ccc(Oc2ccc3[nH]c(NC(=O)c4ccco4)nc3c2)cc1)Nc1cc(C(F)(F)F)ccc1F`, the inhibition is reported as 3.11%.
`FC(F)(F)c1ccc(-c2nn3ncccc3c2-c2ccnc(Nc3ccc4c(c3)OCCO4)n2)cc1` was tested, and the inhibition was 2.26%.
In the case of `COc1cc2ncnc(Nc3ccc(C)c(O)c3)c2cc1OC`, the inhibition is reported as 4.08%.
In the case of `c1ccc(Nc2ncc(-c3ccccc3)o2)cc1`, the inhibition is reported as 5.26%.
For `Cc1ccc(NC(=O)CC2CC2)cc1-c1ccc(C(=O)NCC2CC2)cc1`, the inhibition was 2.02%.
With `OCc1ccc(-c2nc(-c3ccccn3)c(-c3ccc4c(c3)OCO4)[nH]2)cc1` the inhibition was 2.49%.
In the case of `Cc1ccc(Nc2ccnc(Nc3cccc(C(N)=O)c3)n2)cc1O`, the inhibition is reported as 1.74%.
Work on `CN(c1ccc(NC(=O)Nc2ccc(OC(F)(F)F)cc2)cc1)c1ccnc(Nc2cccc(S(N)(=O)=O)c2)n1` yielded an inhibition of 11.2%.
With `CN(C)C(=O)O[C@@H]1CN[C@@H](C#Cc2cc3ncnc(Nc4ccc(OCc5cccc(F)c5)c(Cl)c4)c3s2)C1` the inhibition was 1.28%.
With `NS(=O)(=O)c1ccc(Nc2cc(-c3cccc(O)c3)n[nH]2)cc1` the inhibition was 3.15%.
With `Cc1ccc2c(-c3ccnc(Nc4cccc(C(F)(F)F)c4)n3)c(-c3ccccc3)nn2n1` the inhibition was 5.59%.
Work on `COC(=O)Nc1nc2cc(Oc3ccc(NC(=O)Nc4cccc(Br)c4)cc3)ccc2[nH]1` yielded an inhibition of 1.52%.
For `N#Cc1c(NC(=O)c2ccccc2F)sc2c1CCCC2`, the inhibition was -0.74%.
Work on `CN(C)CCCn1c(-c2nonc2N)nc2cnccc21` yielded an inhibition of 3.42%.
`NS(=O)(=O)c1ccc(-c2cc3ccncc3cc2OCc2ccccc2)cc1` gave an inhibition of 2.36%.
In the case of `NS(=O)(=O)c1cccc(-c2cc3ccncc3cc2OCc2ccccc2)c1`, the inhibition is reported as 3.69%.
Work on `N#Cc1cccc(Nc2nccc(-c3cnn4ncccc34)n2)c1` yielded an inhibition of 26.4%.
With `COc1cccc(-n2nc(C)c3c(N/N=C(\C)c4ccncc4)ncnc32)c1` the inhibition was 0.35%.
For `Oc1cccc(-c2nc(-c3ccccc3)[nH]c2-c2ccncc2)c1`, the inhibition was 1.56%.
For `COc1cccc(-n2ncc3c(N/N=C/c4ccc(C)cc4)ncnc32)c1`, the inhibition was 6.67%.
`COc1cccc(-n2ncc3c(N/N=C/c4ccc(S(C)(=O)=O)cc4)ncnc32)c1` was tested, and the inhibition was 2.32%.
Compound `NC(=O)c1sc(-n2cnc3ccccc32)cc1OCc1ccccc1Br` has an inhibition of 5.59%.
Compound `Cc1cc(O)cc(C)c1/C=C/c1cncc(C(=O)N(C)C)c1` has an inhibition of 2.68%.
Compound `COc1cc(/C=N/Nc2ncnc3c2cnn3C(C)C)ccc1O` has an inhibition of 1.85%.
Work on `NS(=O)(=O)c1ccc(N/N=C2\C(=O)Nc3ccc(Cl)cc32)cc1` yielded an inhibition of 2.14%.
In the case of `Cc1cc(Cl)cc2c1NC(=O)C2=NNc1ccc(S(N)(=O)=O)cc1`, the inhibition is reported as 2.01%.
Compound `NC(=O)c1cccc(Nc2nccc(Nc3cccc(F)c3)n2)c1` has an inhibition of 1.35%.
`COc1cc2ncn(-c3cc(OCc4ccccc4S(C)(=O)=O)c(C#N)s3)c2cc1OC` showed an inhibition of 2.63%.
`CCS(=O)(=O)c1ccc(OC)c(Nc2ncc(-c3cccc(OC)c3)o2)c1` was tested, and the inhibition was 2.08%.
`CS(=O)(=O)Nc1cccc(-c2ccc3c(NC(=O)C4CC4)n[nH]c3c2)c1` was tested, and the inhibition was 0.75%.
